RecA splice inh – Mtb RecA intein splicing inhibitors, primary screen, biochemical, fluorescence, HTS | Protein RecA (Mycobacterium tuberculosis (strain ATCC 25618 / H37Rv)), P9WHJ3 | cell-free RecA intein splicing | inhibition, % (concentration not given with the values) | 0.75% of 290,000 active | AID 2221, 2009; in the data active = inhibition above about 30%; inconclusive = no clear call, values can overlap the other calls;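 also: 0% = vehicle wells and 100% = reference inhibitor control wells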
Mtb betalactam – beta-lactam sensitization of Mtb H37Rv, H37Rv; 0.27% of 330,000 active; inhibition, % at 25 µM; AID 434955, 2010; M. tuberculosis H37Rv growth with meropenem, percent inhibition; call rule not given here;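 also: growth measured after seven days incubation then overnight dye step; 0% = bacteria only wells and 100% = bacteria with antibiotic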
Mtb FBA inh – Mtb FBA enzyme inhibitors, primary screen, biochemical, fluorescence, strain H37Rv | purified M. tuberculosis FBA, fluorescence read-out | AID 588726, 2011 | Fructose-bisphosphate aldolase (Mycobacterium tuberculosis (strain ATCC 25618 / H37Rv)), … | inhibition, % at 1 µM | 2.3% of 360,000 active;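 also: 0% = vehicle and 100% = reference inhibitor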
GDH-TPI counter-1 – GDH-TPI coupling enzyme inhibitors, primary screen, artefact control for M. tuberculosis FBA inhibitor project, biochemical, absorbance, full deck; GDH-TPI coupled enzyme counterscreen, NADH absorbance; inhibition, % at 4.8 µM; 1.2% of 360,000 active; AID 588335, 2011; in the data active = inhibition above about 30%;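 also: 0% = DMSO wells and 100% = wells lacking the enzyme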
UGM FP inh – M. tuberculosis UGM enzyme inhibitors, primary screen, biochemical, fluorescence polarization, single point | inhibition, % at 10 µM | 0.06% of 320,000 active | purified UGM, fluorescence polarization probe displacement | UDP-galactopyranose mutase (Mycobacterium tuberculosis (strain ATCC 25618 / H37Rv)), … | AID 504406, 2011; in the data active = inhibition above about 10%, passing the limit was not always enough; inconclusive = no clear call, values can overlap the other calls
Rv3671c inh – Rv3671c serine protease inhibitors, primary screen, biochemical, fluorescence polarization, M. tuberculosis H37Rv. inhibition, % at 5.96 µM. AID 2606, 2010. P9WHR9. 0.048% of 320,000 active; in the data active = inhibition above about 38%;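 also: extracellular domain of Rv3671c used as enzyme; 0% = enzyme with DMSO and 100% = no enzyme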
Target sequence (P9WHR9 whole entry, looked up, the tested form may be a part): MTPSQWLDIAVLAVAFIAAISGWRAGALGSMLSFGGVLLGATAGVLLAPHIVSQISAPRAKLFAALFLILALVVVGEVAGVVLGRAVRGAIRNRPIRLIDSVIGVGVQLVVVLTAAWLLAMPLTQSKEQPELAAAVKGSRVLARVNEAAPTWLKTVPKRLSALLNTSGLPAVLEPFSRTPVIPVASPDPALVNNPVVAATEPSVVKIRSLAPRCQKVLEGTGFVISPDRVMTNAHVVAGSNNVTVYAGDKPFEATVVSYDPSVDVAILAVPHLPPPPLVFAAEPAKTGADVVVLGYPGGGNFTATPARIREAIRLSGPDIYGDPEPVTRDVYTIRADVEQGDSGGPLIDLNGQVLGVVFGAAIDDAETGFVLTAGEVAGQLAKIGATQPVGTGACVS
Mtb FBA inh conf – M. tuberculosis aldolase blockers, biochemical, fluorescence, strain H37Rv, confirmation; inhibition, % at 1 µM; shares compounds with Mtb FBA inh; 78% of 5,600 active; AID 651616, 2012; purified M. tuberculosis FBA, fluorescence read-out;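 also: 0% = vehicle wells and 100% = reference inhibitor wells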
GDH-TPI counter-2 – GDH-TPI coupling enzyme inhibitors, artefact control for M. tuberculosis FBA inhibitor project, biochemical, fluorescence, high throughput. shares compounds with Mtb FBA inh. GDH-TPI coupled enzyme counterscreen. inhibition, % at 1 µM. 81% of 5,600 active. AID 652141, 2013; in the data active = inhibition above about 10%
Active calls of the source: *. A selection: hits, their analogues and other compounds. The true share with any hit is near 4%. Rule as the data show it, unless noted: active = inhibition above about 27%; inactive = the rest.

COc1ccc(C2Nc3ccccc3C(=O)N2c2ccccc2)cc1CN1CCOCC1 (configuration not stated) was read as RecA splice inh -5, Mtb betalactam -5, Mtb FBA inh 45*, GDH-TPI counter-1 9, UGM FP inh -2, Rv3671c inh -2, Mtb FBA inh conf 0 and GDH-TPI counter-2 -5.
CC(C)C(=O)Nc1ccc2c(c1)C(=O)N(CCC(=O)O)C2=O was read as RecA splice inh -1, Mtb betalactam -6, Mtb FBA inh 40*, GDH-TPI counter-1 6, UGM FP inh -3, Rv3671c inh 6, Mtb FBA inh conf 97* and GDH-TPI counter-2 81*.
For CCCN(CCC)C(=O)c1cc2c(=O)[nH]c3ccc(C)cc3c2s1 the results were RecA splice inh 0, Mtb betalactam 14, Mtb FBA inh 5, GDH-TPI counter-1 4, UGM FP inh -1 and Rv3671c inh -3.
For N#Cc1c2c(c(NCc3ccco3)n3c1nc1ccccc13)CCC2 the results were RecA splice inh -17, Mtb betalactam 4, Mtb FBA inh 90*, GDH-TPI counter-1 14, UGM FP inh 0, Rv3671c inh -2, Mtb FBA inh conf active and GDH-TPI counter-2 active.
Screening Cc1ccc2[nH]c(=O)c(CN(Cc3cccnc3)C(=O)c3ccncc3)cc2c1 returned RecA splice inh 0, Mtb betalactam -9, Mtb FBA inh 4, GDH-TPI counter-1 19, UGM FP inh 2 and Rv3671c inh 5.
For CC(c1ccccc1)N1CC(C(=O)O)CC1=O (configuration not stated) the results were RecA splice inh 3, Mtb betalactam -4, Mtb FBA inh 0, GDH-TPI counter-1 0, UGM FP inh -1 and Rv3671c inh 6.
CC1(C)CC(=O)C2=C(C1)c1c(ccc3ccccc13)NC2c1ccco1 (configuration not stated) was read as RecA splice inh 3, Mtb betalactam 4, Mtb FBA inh 87*, GDH-TPI counter-1 1, UGM FP inh 1, Rv3671c inh -15, Mtb FBA inh conf 104* and GDH-TPI counter-2 89*.
For c1ccc2c(c1)OCCc1c-2[nH]c2ccccc12 the results were RecA splice inh 6, Mtb betalactam 6, Mtb FBA inh 47*, GDH-TPI counter-1 -4, UGM FP inh -1, Rv3671c inh 3, Mtb FBA inh conf 75* and GDH-TPI counter-2 55*.
`COc1ccc(OC)c(/C=N/NC(=O)c2[nH]ncc2Br)c1` gave Mtb betalactam 3, Mtb FBA inh 39*, GDH-TPI counter-1 21, UGM FP inh 8, Rv3671c inh -11, Mtb FBA inh conf active and GDH-TPI counter-2 active.
`COc1ccc(/C=C2\Oc3cc(OCC(=O)N4CC(O)C[C@H]4C(=O)O)ccc3C2=O)c(OC)c1OC` (some centres not stated) gave RecA splice inh 2, Mtb betalactam 1, Mtb FBA inh -1, GDH-TPI counter-1 25, UGM FP inh 4 and Rv3671c inh -2.
CCCCc1cc(=O)oc2cc(C)cc(OCC(=O)NC(Cc3ccc(Cl)cc3)C(=O)O)c12 (configuration not stated) was read as RecA splice inh -1, Mtb betalactam -4, Mtb FBA inh 63*, GDH-TPI counter-1 7, UGM FP inh 2, Rv3671c inh -9, Mtb FBA inh conf 105* and GDH-TPI counter-2 68*.
For Cn1c(=O)oc(=O)c2ccccc21 the results were Mtb FBA inh 94*, GDH-TPI counter-1 17, Mtb FBA inh conf 135* and GDH-TPI counter-2 116*.
`N=c1c(C(=O)NC2CCCC2)cc2c(=O)n3ccccc3nc2n1C1CCCCC1` gave RecA splice inh -384, Mtb betalactam -13, Mtb FBA inh 64*, GDH-TPI counter-1 8, UGM FP inh 2, Rv3671c inh -4, Mtb FBA inh conf 49* and GDH-TPI counter-2 41*.
For COc1ccc(CCNC(=O)c2c(N)n(CCN3CCOCC3)c3nc4ccccc4nc23)cc1 the results were RecA splice inh -3, Mtb betalactam 100, Mtb FBA inh 21, GDH-TPI counter-1 -1, UGM FP inh 1 and Rv3671c inh 3.
For Cc1cc(C)c2cc(C#N)c(N3CCCC3)nc2c1 the results were Mtb betalactam 23, Mtb FBA inh 36*, GDH-TPI counter-1 1, UGM FP inh 5, Rv3671c inh -5, Mtb FBA inh conf 2 and GDH-TPI counter-2 2.
`COc1ccc(/C=C2\SC(=O)N(CCNC(=O)Cn3cnnn3)C2=O)cc1` gave RecA splice inh 6, Mtb betalactam 3, Mtb FBA inh -2, GDH-TPI counter-1 22, UGM FP inh -1 and Rv3671c inh -4.
`CC1=C(C(=O)Nc2ccccc2C(=O)NCc2ccccc2)SCCO1` gave RecA splice inh -1, Mtb betalactam 3, Mtb FBA inh -6, GDH-TPI counter-1 -5, UGM FP inh -2 and Rv3671c inh -3.
CC(C)=CCn1c2ccc(NC(=S)NC3CC3)cc2c(=O)n1C was read as Mtb FBA inh 31*, GDH-TPI counter-1 -2, Mtb FBA inh conf 88* and GDH-TPI counter-2 74*.
O=C(NCCc1ccccn1)C1CC(=O)N(Cc2ccccc2Cl)C1 (configuration not stated) was read as RecA splice inh 0, Mtb betalactam -11, Mtb FBA inh 0, GDH-TPI counter-1 4, UGM FP inh 3 and Rv3671c inh 6.
CN(Cc1cnccn1)C(=O)CC1C(=O)NCCN1CC(c1ccccc1)c1ccccc1 (configuration not stated) was read as RecA splice inh 4, Mtb betalactam -2, Mtb FBA inh -1, GDH-TPI counter-1 -2, UGM FP inh 1 and Rv3671c inh 4.
For O=C(COC(=O)C12CC3CC(CC(Br)(C3)C1)C2)Nc1cccnc1Cl the results were RecA splice inh 3, Mtb betalactam -1, Mtb FBA inh 32*, GDH-TPI counter-1 15, UGM FP inh 1, Rv3671c inh -4, Mtb FBA inh conf 59* and GDH-TPI counter-2 49*.
For COC(=O)c1sccc1NC(=O)Nc1cc(OC)ccc1OC the results were RecA splice inh 2, Mtb betalactam 6, Mtb FBA inh 2, GDH-TPI counter-1 -7 and UGM FP inh 0.
`C/C(=N\NC(=O)c1ccc(NS(=O)(=O)c2cccs2)cc1)c1cccs1` gave RecA splice inh 1, Mtb betalactam 14, Mtb FBA inh 0, GDH-TPI counter-1 22, UGM FP inh 2 and Rv3671c inh 3.
For COC(=O)C1=CN(C2CC2)C=C(C(=O)OC)C1c1ccc(C(=O)OC)cc1 the results were RecA splice inh -21, Mtb betalactam 2, Mtb FBA inh 44*, GDH-TPI counter-1 -1, UGM FP inh -2, Rv3671c inh -2, Mtb FBA inh conf -1 and GDH-TPI counter-2 -2.

Screening results deposited in PubChem by several laboratories.
